Measured values: the supplement of paper PMC10646978
± gives the standard deviation.

Columns and labels:
Conditions in all cases: modulator concentration 10 µM
[1] = test system: RAW-Dual (murine macrophage reporter line); assay: NF-kB reporter (SEAP) activity fold change vs agonist alone; higher = enhanced NF-kB activity
Procedure, shortened: (§1)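 In 384-well plates holding 50 000 RAW-Dual murine macrophage reporter cells per well, compound at 10 μM final was pre-incubated for 1 hour at 37 °C, after which a PRR agonist was added overnight. Supernatant SEAP read with QUANTI-Blue at 620 nm absorbance reported NF-κB, and Lucia luciferase read with QUANTI-Luc luminescence reported IRF. Fold change values come from dividing each reporter signal by the mean of agonist-only control wells on the same plate, averaged over replicate plates with propagated errors.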

[2] = test system: RAW-Dual (murine macrophage reporter line); assay: IRF reporter (Lucia luciferase) activity fold change vs agonist alone; higher = enhanced IRF activity
Procedure, shortened: as §1

[3] = test system: RAW-Dual (murine macrophage reporter line); assay: viability score (confluency relative to resting cells, overnight) (fraction); higher = more viable, active = viable (0.7 or more)
Procedure, shortened: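 A compound met the cutoff when both of two confluency masks exceeded 70% of resting cells. Those masks were made with IncuCyte software from IncuCyte images of RAW-Dual macrophages treated overnight at 10 μM final. This is the basis of the viability score, which is confluency relative to resting cells.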

[4] = agonist: CpG ODN 1826 0.5 ug/mL

SMILES	NF-kB reporter [1, 4]	NF-kB reporter ([1]; agonist: LPS 0.1 ug/mL)	NF-kB reporter ([1]; agonist: MPLA […])	IRF reporter ([2]; agonist: 3'3'-cGAMP 10 ug/mL)	IRF reporter ([2]; agonist: LPS 0.1 ug/mL)	IRF reporter ([2]; agonist: MPLA […])	viability score [3]
CCCCCCCC(=O)N[C@H](CN1CCCC1)[C@H](O)c1ccc2c(c1)OCCO2	0.989 ± 0.097	1.03 ± 0.067	1.21 ± 0.026	0.853 ± 0.047	1.03 ± 0.15	1.2 ± 0.11	0.968 (active)
OC1C=C2CCN3Cc4cc5c(cc4C(C1O)C23)OCO5 (configuration not stated)	1.1 ± 0.099	0.352 ± 0.029	1.35 ± 0.14	0.678 ± 0.062	0.751 ± 0.072	1.04 ± 0.19	0.71 (active)
CCN(CC)c1ccc(C=NNC(=O)c2ccccc2)c(O)c1	2.34 ± 0.38	2.11 ± 0.16	4.3 ± 0.34	0.0729 ± 0.013	2.18 ± 0.29	2.36 ± 0.42	0.814 (active)
O=C(Cn1cnc([N+](=O)[O-])n1)Nc1cc(Oc2cccc(C(F)(F)F)c2)cc([N+](=O)[O-])c1	0.529 ± 0.043	0.806 ± 0.097	0.406 ± 0.043	0.902 ± 0.022	1.6 ± 0.14	1.51 ± 0.21	0.995 (active)
Cc1nc2sccn2c(=O)c1CCN1CCC(=C(c2ccc(F)cc2)c2ccc(F)cc2)CC1	0.91 ± 0.1	1 ± 0.061	0.901 ± 0.053	0.92 ± 0.056	1.12 ± 0.18	1.01 ± 0.15	1 (active)
COCc1cc(C)nc2sc(C(=O)c3cccc([N+](=O)[O-])c3)c(N)c12	0.804 ± 0.063	0.719 ± 0.034	0.78 ± 0.29	0.943 ± 0.043	1.36 ± 0.12	1.53 ± 0.14	1.01 (active)
O=C(Nc1ccc([N+](=O)[O-])cc1)c1cc(Cl)ccc1O	1.14 ± 0.18	1.02 ± 0.088	0.841 ± 0.081	0.905 ± 0.033	1.17 ± 0.11	1.28 ± 0.17	0.991 (active)
CCCCc1oc2ccc(NS(C)(=O)=O)cc2c1C(=O)c1ccc(OCCCN(CCCC)CCCC)cc1.Cl	0.403 ± 0.048	0.998 ± 0.099	1.3 ± 0.14	0.945 ± 0.067	1.2 ± 0.12	1.27 ± 0.18	0.29 (inactive)
COCCNCCOc1ccccc1C(C)C	0.767 ± 0.12	1.03 ± 0.084	0.899 ± 0.069	0.895 ± 0.031	1.32 ± 0.26	1.26 ± 0.18	0.554 (inactive)
CCCN(CCC)C(=O)C1=Cc2ccc(-c3ccc(C(=O)N4CCCC4)cc3)cc2N=C(N)C1	0.432 ± 0.022	1.08 ± 0.17	1.12 ± 0.11	0.724 ± 0.034	1.29 ± 0.29	1.58 ± 0.49	0.957 (active)
CC12CC3CC(C)(C1)CC(CNC(=O)c1ccc([N+](=O)[O-])cc1)(C3)C2	1.1 ± 0.1	0.895 ± 0.065	0.957 ± 0.09	0.999 ± 0.032	1.38 ± 0.22	1.48 ± 0.37	1 (active)
c1cnn(-c2ccc(N=Nc3ccc(-n4cccn4)cc3)cc2)c1	0.939 ± 0.087	1.05 ± 0.083	0.966 ± 0.082	0.814 ± 0.037	1.09 ± 0.1	1.02 ± 0.12	0.996 (active)
CC(NCCc1c[nH]c2ccccc12)=C1C(=O)c2ccccc2C1=O	0.972 ± 0.081	0.979 ± 0.11	1.15 ± 0.05	0.425 ± 0.027	0.989 ± 0.033	1.28 ± 0.11	0.991 (active)
COC(=O)C1=C(C)NC(C)=C(C(=O)OCCN(C)Cc2ccccc2)C1c1cccc([N+](=O)[O-])c1 (configuration not stated)	0.317 ± 0.079	0.753 ± 0.06	0.72 ± 0.05	0.324 ± 0.028	1.14 ± 0.24	1.15 ± 0.12	0.982 (active)
Cc1c(OCC(F)(F)F)ccnc1CS(=O)c1nc2ccccc2[nH]1 (configuration not stated)	1 ± 0.16	0.915 ± 0.28	0.929 ± 0.063	0.699 ± 0.037	1.11 ± 0.3	1.07 ± 0.096	0.984 (active)
COc1cc(C2CC3CC2C(C)C3(C)C)ccc1O (configuration not stated)	0.638 ± 0.098	0.716 ± 0.052	0.773 ± 0.078	0.926 ± 0.031	1.01 ± 0.14	1.34 ± 0.22	1.01 (active)
CN(C/C=C/C#CC(C)(C)C)Cc1cccc2ccccc12	0.812 ± 0.066	0.987 ± 0.059	1.08 ± 0.095	1.12 ± 0.055	1.24 ± 0.078	1.27 ± 0.12	1.01 (active)
Cc1cccc2sc(OC3CN(C(=O)Nc4ccccc4C(F)(F)F)C3)nc12	0.912 ± 0.047	1.13 ± 0.089	0.872 ± 0.043	1.12 ± 0.065	1.19 ± 0.19	1.15 ± 0.31	0.981 (active)

SMILES	NF-kB reporter [1, 4]	NF-kB reporter ([1]; agonist: LPS 0.1 ug/mL)	NF-kB reporter ([1]; agonist: MPLA […])	IRF reporter ([2]; agonist: 3'3'-cGAMP 10 ug/mL)	IRF reporter ([2]; agonist: LPS 0.1 ug/mL)	IRF reporter ([2]; agonist: MPLA […])	viability score [3]
Cc1nn2c(=O)c(Cc3ccccc3)c(C)[nH]c2c1-c1ccccc1	0.777 ± 0.068	0.878 ± 0.082	1.06 ± 0.11	1.09 ± 0.057	1.26 ± 0.074	1.36 ± 0.11	1 (active)
CN1CCN(C2CC(=O)N(c3ccc(N4CCOCC4)cc3)C2=O)CC1 (configuration not stated)	0.963 ± 0.079	0.945 ± 0.096	0.864 ± 0.065	1.01 ± 0.025	1.37 ± 0.11	1.13 ± 0.29	1.01 (active)
Cl.Cn1c(=N)n(CC(O)c2ccco2)c2ccccc21 (configuration not stated)	1.05 ± 0.061	1.09 ± 0.077	0.969 ± 0.069	1.22 ± 0.04	1.46 ± 0.21	1.3 ± 0.18	0.992 (active)
O=C(NN=Cc1c(O)ccc2ccccc12)c1ccccc1Br	1.43 ± 0.11	1.24 ± 0.091	1.14 ± 0.092	0.612 ± 0.1	1.05 ± 0.074	0.873 ± 0.057	0.989 (active)
COc1ccc(N2CCN(C(=O)Cc3csc(NC(=O)Nc4ccccc4OC)n3)CC2)cc1	0.911 ± 0.069	1.03 ± 0.1	0.884 ± 0.036	0.784 ± 0.043	0.922 ± 0.073	0.48 ± 0.042	0.983 (active)
CCOC(=O)C1=C(C)NC(=O)N(C(C)=O)C1c1ccc(Br)cc1 (configuration not stated)	0.554 ± 0.032	0.898 ± 0.1	0.868 ± 0.052	1.28 ± 0.044	1.66 ± 0.14	1.34 ± 0.2	0.621 (inactive)
CCOc1ccc(C=NNc2nc(C)cs2)c(O)c1	0.949 ± 0.087	0.965 ± 0.13	1.03 ± 0.073	0.624 ± 0.024	0.988 ± 0.069	0.981 ± 0.15	0.999 (active)
COc1cc(O)c(C(=O)Nc2nc(C(=O)NCCN(C(C)C)C(C)C)cs2)cc1OC	1.25 ± 0.33	1.01 ± 0.073	1.13 ± 0.087	0.997 ± 0.038	0.907 ± 0.1	0.973 ± 0.18	0.994 (active)
CSc1nc(C(C)(C)C)cc(C(F)(F)F)c1C#N	0.738 ± 0.061	0.955 ± 0.15	1.12 ± 0.049	0.998 ± 0.05	0.855 ± 0.12	0.923 ± 0.26	0.996 (active)
CNC1CCCN(c2c(F)cc3c(=O)c(C(=O)O)cn(C4CC4)c3c2OC)C1 (configuration not stated)	0.783 ± 0.095	0.821 ± 0.04	1.12 ± 0.16	1.02 ± 0.048	1.35 ± 0.094	1.43 ± 0.14	0.999 (active)
NN=C1CCCc2c1[nH]c1ccc(Cl)cc21	1.07 ± 0.11	1.04 ± 0.081	1.05 ± 0.056	0.505 ± 0.13	0.95 ± 0.076	0.873 ± 0.12	0.99 (active)
Oc1ccccc1-c1cc(C(F)(F)F)on1	1.02 ± 0.08	0.982 ± 0.068	0.956 ± 0.096	0.349 ± 0.023	1.06 ± 0.066	1.12 ± 0.1	0.361 (inactive)
COC(=O)c1cc(NC(=O)C2CCCC2)cc(C(=O)OC)c1	0.969 ± 0.18	1 ± 0.13	1.15 ± 0.13	0.871 ± 0.09	1.13 ± 0.28	0.97 ± 0.14	0.633 (inactive)
CS(=O)(=O)O.Cc1c(O)cccc1C(=O)N[C@@H](CSc1ccccc1)[C@H](O)CN1C[C@H]2CCCC[C@H]2C[C@H]1C(=O)NC(C)(C)C	0.399 ± 0.017	0.968 ± 0.08	1.29 ± 0.07	1.09 ± 0.056	1.26 ± 0.29	1.32 ± 0.46	0.987 (active)
O=C(NCc1cccc(Oc2ccccn2)c1)C1c2ccccc2Oc2ccccc21	0.52 ± 0.041	1.12 ± 0.088	0.883 ± 0.039	0.801 ± 0.077	1.01 ± 0.12	1.11 ± 0.27	0.992 (active)
CCOC(=O)C1=C(C)NC(C)=C(C(=O)OC)C1c1ccc([N+](=O)[O-])cc1 (configuration not stated)	0.97 ± 0.24	1.01 ± 0.12	1.13 ± 0.23	1.16 ± 0.049	1.01 ± 0.21	1.09 ± 0.21	0.985 (active)
CC1(C)CC(=O)c2sc(NC(=O)c3ccccc3)nc2C1	1.05 ± 0.078	1.08 ± 0.12	1 ± 0.036	0.807 ± 0.048	1 ± 0.13	1.02 ± 0.12	1 (active)
CCOc1ccc(C(CN)N2CCOCC2)cc1 (configuration not stated)	1.07 ± 0.048	0.934 ± 0.079	1.08 ± 0.075	0.943 ± 0.046	1.33 ± 0.28	1.29 ± 0.44	0.941 (active)
